The results in this text go back to PubChem BioAssay (Tox21).

Test [1] deals with Peroxisome proliferator-activated receptor delta (Homo sapiens) (UniProt Q03181). The test is described as follows: qHTS assay to identify small molecule agonists of the peroxisome proliferator-activated receptor delta (PPARd) signaling pathway (AID 743212; calls by dose curve). Summed up: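 Beta-lactamase reporter readout: a ratiometric FRET signal from the LiveBLAzer substrate after 2 h at room temperature. Compound exposure at 37 °C in PPARδ-bla HEK293H cells driven by an upstream activator sequence.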
Background: In qHTS, concentration-response curves come from the screen itself.

A short description of test [2]: qHTS assay to identify small molecule antagonists of the peroxisome proliferator-activated receptor delta (PPARd) signaling pathway - cell viability counter screen (AID 743213). Note: nearly all actives have a fitted effect of over 50% in size. Note: potency is the fitted concentration of half-maximal effect. The method, boiled down: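 CellTiter-Glo was added to PPARd-bla HEK293H wells following 17 h compound treatment in the presence of 300 nM L165041. Luminescence was recorded after 30 min at room temperature.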

In test [3] the target is Peroxisome proliferator-activated receptor delta (Homo sapiens) (UniProt Q03181). The test is described as follows: qHTS assay to identify small molecule antagonists of the peroxisome proliferator-activated receptor delta (PPARd) signaling pathway (AID 743215; active = well fitted inhibition curve with a large enough effect in the signal ratio in the repeat runs, not every such curve was filed as active; the % refers to the signal ratio;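 note: cells stimulated with agonist L165041 at 300 nM final during compound exposure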; note: potency is the fitted concentration of half-maximal effect). Summed up: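 HEK293H GeneBLAzer PPARd UAS-bla reporter cells; cpd + L165041 300 nM final, 17 h 37 C; LiveBLAzer B/G FRET substrate 2 h RT; fluorescence intensity read-out. Antagonist mode.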

Test [4] concerns the target Bile acid receptor (Homo sapiens) (UniProt Q96RI1). The test is described as follows: qHTS assay to identify small molecule antagonists of the farnesoid-X-receptor (FXR) signaling pathway (AID 743217; active = well fitted inhibition curve with a large enough effect in the signal ratio in the repeat runs, not every such curve was filed as active; the % refers to the signal ratio). Summed up:
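Read-out: beta-lactamase FRET fluorescence (LiveBLAzer B/G substrate, 2 h, room temperature) in GeneBLAzer FXR-UAS-bla HEK 293T cells. Compounds were co-dosed with 50 uM chenodeoxycholic acid (final) and incubated 16 h at 37 °C.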

Test [5] can be described thus: qHTS assay to identify small molecule agonists of the farnesoid-X-receptor (FXR) signaling pathway - cell viability counter screen (AID 743218). Note: nearly all actives have a fitted effect of over 45% in size. Note: potency is the fitted concentration of half-maximal effect. The method, boiled down:
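Luminescence from CellTiter-Glo, read after 30 min at RT, reports viability of GeneBLAzer FXR-UAS-bla HEK 293T cells treated 16 h with compounds in the wells used for the beta-lactamase reporter.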

Test [6] has as its target Bile acid receptor (Homo sapiens) (UniProt Q96RI1). The test is described as follows: qHTS assay to identify small molecule agonists of the farnesoid-X-receptor (FXR) signaling pathway (AID 743220; active = well fitted activation curve with a large enough effect in the signal ratio in the repeat runs, not every such curve was filed as active; the % refers to the signal ratio). Summed up: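 FXR-UAS-bla HEK 293T cells carrying a UAS-driven beta-lactamase reporter were plated for 5 h at 37C/5% CO2, then exposed to DMSO-dissolved Tox21 10K compounds for 16 h at 37C. A LiveBLAzer B/G FRET substrate was loaded for 2 h at room temperature before fluorescence reading.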

Test [7] can be described thus: qHTS assay to identify small molecule antagonists of the farnesoid-X-receptor (FXR) signaling pathway - cell viability counter screen (AID 743221; active = well fitted cell-killing curve with a large enough effect in the repeat runs, not every such curve was filed as active; note: nearly all actives have a fitted effect of over 50% in size; note: potency is the fitted concentration of half-maximal effect). Summed up:
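In GeneBLAzer FXR-UAS-bla HEK 293T cells stimulated with 50 uM chenodeoxycholic acid (final), compounds acted for 16 h at 37 C. Viability was assessed afterwards by CellTiter-Glo luminescence.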

In test [8] the target is Vitamin D3 receptor (Homo sapiens) (UniProt P11473). The test is described as follows: qHTS assay to identify small molecule agonists of the vitamin D receptor (VDR) signaling pathway (AID 743222; calls by dose curve). Summed up:
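Beta-lactamase reporter readout (LiveBLAzer B/G FRET, 2 h RT) in VDR-bla cells after 16 h compound treatment at 37C, 5% CO2; cells pre-incubated 4 h before pin transfer of DMSO solutions.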

The target is the same in test [9]. The test is described as follows: qHTS assay to identify small molecule antagonists of the vitamin D receptor (VDR) signaling pathway (AID 743223; active = well fitted inhibition curve with a large enough effect in the signal ratio in the repeat runs, not every such curve was filed as active; the % refers to the signal ratio). The method, boiled down:
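Agonist 1alpha,25-dihydroxyvitamin D3 (3 nM in well) was added with each compound to VDR-bla cells preincubated 4 h. Cells stood 16 h at 37C, then FRET substrate 2 h at room temperature; fluorescence intensity recorded.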

Test [10] in a line: qHTS assay to identify small molecule agonists of the vitamin D receptor (VDR) signaling pathway - cell viability counter screen (AID 743224). Note: nearly all actives have a fitted effect of over 50% in size. Note: potency is the fitted concentration of half-maximal effect. Summed up: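 Cytotoxicity counter screen: VDR-bla cells, 16 h compound exposure at 37C, 5% CO2; CellTiter-Glo luminescence, 30 min RT, same wells as bla read.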
Test [11] in a line: qHTS assay to identify small molecule antagonists of the vitamin D receptor (VDR) signaling pathway - cell viability counter screen (AID 743225). Note: nearly all actives have a fitted effect of over 50% in size. Note: potency is the fitted concentration of half-maximal effect. The method, boiled down: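 Luminescent cell viability (CellTiter-Glo) in VDR-bla HEK 293T cells after 16 h compound exposure at 37C in the presence of 3 nM final 1-alpha,25-dihydroxy vitamin D3.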
A short description of test [12]: qHTS assay to identify small molecule agonists of the endoplasmic reticulum stress response signaling pathway (AID 1159516; active = well fitted activation curve with a large enough effect in the signal ratio in the repeat runs, not every such curve was filed as active; the % refers to the signal ratio). The method, boiled down: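 HeLa ESRE-bla reporter line; cpd 5 h, 37 C/5% CO2; LiveBLAzer B/G FRET substrate 2 h RT; ex 405, em 460/530 nm.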
A short description of test [13]: qHTS assay to identify small molecule agonists of the endoplasmic reticulum stress response signaling pathway - cell viability counter screen (AID 1159517; calls by dose curve). The method, boiled down: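 ESRE-bla HeLa cells (1,500/well) were plated overnight at 37 C and exposed to compounds for 5 hr. After the 2 hr beta-lactamase substrate read, CellTiter-Glo went into the same wells, and luminescence was read after 30 min at room temperature.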

A short description of test [14]: qHTS assay to identify small molecule antagonists of the retinoid-related orphan receptor gamma (ROR-gamma) signaling pathway - cell viability counter screen (AID 1159520). Note: nearly all actives have a fitted effect of over 50% in size. The method, boiled down: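 Cytotoxicity was read from cellular ATP (CellTiter-Glo luminescence) after 16 hr at 37 C with 1 uM doxycycline induction. The inducer was added 2 hr after compound transfer to Tet-on ROR gamma CHO cells.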

For test [15], the target named is Nuclear receptor ROR-gamma (Homo sapiens) (UniProt P51449). The test is described as follows: qHTS assay to identify small molecule antagonists of the retinoid-related orphan receptor gamma (ROR-gamma) signaling pathway (AID 1159521; note: nearly all actives have a fitted effect of over 50% in size; note: potency is the fitted concentration of half-maximal effect). Summed up:
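CHO cells expressing RORγ under a TET-on promoter, luciferase under RORE control. Dox 1 uM final, 16 h; compounds added 2 h prior. Luminescence decrease measured.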

The nature of test [16]: qHTS assay to identify small molecule agonists of the AP-1 signaling pathway - cell viability counter screen (AID 1159525; calls by dose curve; note: nearly all actives have a fitted effect of over 55% in size; note: potency is the fitted concentration of half-maximal effect). Summed up:
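Intracellular ATP by Cell Titer Glo luminescence (30 min, RT) in the same ME-180 AP-1-bla wells after the 5 h compound exposure at 37 °C. Normalised to tetra n-octyl ammonium bromide and DMSO controls.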

Test [17] can be described thus: qHTS assay to identify small molecule agonists of the AP-1 signaling pathway (AID 1159526; calls by dose curve).
In test [18] the target is Retinoic acid receptor RXR-alpha (Homo sapiens) (UniProt P19793). The test is described as follows: qHTS assay to identify small molecule agonists of the RXR signaling pathway (AID 1159527; calls by dose curve; note: nearly all actives have a fitted effect of over 35% in size). The method, boiled down: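 Beta-lactamase reporter assay, agonist format. Engineered HEK 293T line, charcoal-stripped FBS at 2%, overnight (16 hr) exposure, fluorescence at 460 and 530 nm after 405 nm excitation.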

Test [19] can be described thus: qHTS assay to identify small molecule agonists of the RXR signaling pathway - cell viability counter screen (AID 1159529). Note: nearly all actives have a fitted effect of over 50% in size. Note: potency is the fitted concentration of half-maximal effect. The method, boiled down:
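Same-well viability check after the LiveBLAzer FRET read: CellTiter-Glo added, luminescence measured after 30 min at room temperature. Reporter HEK 293T cells had been treated with compounds for 16 hr following a 5 hr preincubation.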

Test [20] in a line: qHTS assay to identify small molecule agonists of the NFkB signaling pathway - cell viability counter screen (AID 1159515; calls by dose curve; note: nearly all actives have a fitted effect of over 55% in size; note: potency is the fitted concentration of half-maximal effect). The method, boiled down: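 ME-180 NFkB-bla cells, 2,000/well; overnight attach; compound 5 hr, 37 C/5% CO2; LiveBLAzer substrate 1.5 hr RT; then CellTiter-Glo in same wells, 30 min RT, luminescence read.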

Each structure is given as a SMILES string. Records with an inconclusive call do not appear. The source made the active and inactive calls. Unless noted, calls come from the whole dose curve; as a rule, active = well fitted curve in the direction sought with a large enough effect in the repeat runs; inconclusive = weak or mixed curves; inactive = no such curve, though single readings can be large; an effect the other way counts as inactive or inconclusive.

Sequence of Retinoic acid receptor RXR-alpha (Homo sapiens) (P19793 whole entry, looked up): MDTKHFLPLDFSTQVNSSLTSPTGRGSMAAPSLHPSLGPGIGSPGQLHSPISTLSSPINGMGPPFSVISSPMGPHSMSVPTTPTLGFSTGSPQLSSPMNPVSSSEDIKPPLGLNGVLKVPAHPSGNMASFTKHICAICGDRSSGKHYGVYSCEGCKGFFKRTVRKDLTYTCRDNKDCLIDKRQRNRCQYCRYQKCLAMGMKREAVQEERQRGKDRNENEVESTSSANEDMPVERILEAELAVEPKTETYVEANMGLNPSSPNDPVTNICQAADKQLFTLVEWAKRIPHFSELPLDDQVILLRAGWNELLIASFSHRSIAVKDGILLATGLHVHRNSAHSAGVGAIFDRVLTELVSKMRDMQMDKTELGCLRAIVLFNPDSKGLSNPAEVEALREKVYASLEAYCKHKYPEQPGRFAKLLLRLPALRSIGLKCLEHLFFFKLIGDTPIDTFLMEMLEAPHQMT
Sequence of Peroxisome proliferator-activated receptor delta (Homo sapiens) (Q03181 whole entry, looked up): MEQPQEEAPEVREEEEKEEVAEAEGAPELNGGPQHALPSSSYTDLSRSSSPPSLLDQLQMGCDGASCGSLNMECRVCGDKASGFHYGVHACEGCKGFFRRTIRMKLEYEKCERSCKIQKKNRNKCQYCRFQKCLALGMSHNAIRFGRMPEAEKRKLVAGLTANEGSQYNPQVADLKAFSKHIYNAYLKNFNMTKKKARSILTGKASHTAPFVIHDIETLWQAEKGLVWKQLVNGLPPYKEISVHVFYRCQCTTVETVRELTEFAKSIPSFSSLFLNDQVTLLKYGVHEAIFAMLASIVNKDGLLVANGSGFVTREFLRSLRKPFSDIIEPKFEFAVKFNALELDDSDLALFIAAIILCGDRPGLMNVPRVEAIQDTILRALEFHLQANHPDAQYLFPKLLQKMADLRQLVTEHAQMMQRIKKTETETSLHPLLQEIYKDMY
Sequence of Bile acid receptor (Homo sapiens) (Q96RI1 whole entry, looked up): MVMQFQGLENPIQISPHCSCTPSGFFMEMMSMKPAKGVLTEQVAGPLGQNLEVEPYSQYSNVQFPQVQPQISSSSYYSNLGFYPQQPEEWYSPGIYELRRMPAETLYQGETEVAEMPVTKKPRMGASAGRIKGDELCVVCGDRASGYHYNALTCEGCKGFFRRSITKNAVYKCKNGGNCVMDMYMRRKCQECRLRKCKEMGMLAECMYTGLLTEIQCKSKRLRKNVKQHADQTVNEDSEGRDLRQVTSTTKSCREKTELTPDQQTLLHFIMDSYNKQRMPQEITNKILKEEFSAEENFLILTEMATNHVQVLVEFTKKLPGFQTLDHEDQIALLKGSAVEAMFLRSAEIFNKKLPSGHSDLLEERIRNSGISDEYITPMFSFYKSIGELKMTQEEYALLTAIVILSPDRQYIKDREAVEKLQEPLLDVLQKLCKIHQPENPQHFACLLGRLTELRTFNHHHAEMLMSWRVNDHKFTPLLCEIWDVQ
Sequence of Vitamin D3 receptor (Homo sapiens) (P11473 whole entry, looked up): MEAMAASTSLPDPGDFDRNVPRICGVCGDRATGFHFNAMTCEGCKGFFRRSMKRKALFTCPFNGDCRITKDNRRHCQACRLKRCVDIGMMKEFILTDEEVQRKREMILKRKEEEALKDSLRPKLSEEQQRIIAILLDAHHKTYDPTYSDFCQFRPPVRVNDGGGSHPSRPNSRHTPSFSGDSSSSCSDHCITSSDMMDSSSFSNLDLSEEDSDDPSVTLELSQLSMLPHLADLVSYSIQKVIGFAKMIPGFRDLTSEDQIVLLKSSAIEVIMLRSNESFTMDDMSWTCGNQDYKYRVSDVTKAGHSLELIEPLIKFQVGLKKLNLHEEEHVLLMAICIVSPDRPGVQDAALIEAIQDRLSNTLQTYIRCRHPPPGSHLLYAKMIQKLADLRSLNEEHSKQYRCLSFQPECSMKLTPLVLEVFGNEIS

As to `N#CC1(c2ccc(F)cc2)CCC(=O)CC1`, the Potency entry in test [1], in test [2], in [3], in test [4], in test [5] and in test [6] was “inactive” in each case. For the same compound, the Potency result in test [7], in test [8], in [9], in test [10], in test [11] and in test [13] was “inactive” throughout. Further, the Potency entry in [14], in [15], in test [16], in test [17], in test [18] and in test [19] was “inactive” throughout. Moreover, the compound was called inactive in test [12].
For the compound `C[n+]1ccn(Cc2ccccc2)c1`, the Potency entry in test [2], in test [4], in test [5], in test [6], in test [7] and in test [8] was “inactive” each time. Also, the Potency entry in test [9], in test [10], in test [11], in test [13], in test [14] and in test [15] was “inactive” in each case. Moreover, the Potency entry in test [16], in test [17], in test [18] and in test [19] was “inactive” in each case. Moreover, in test [12], the call was inactive.
For the compound `NC(=O)C1(N2CCCCC2)CCN(CCCN2c3ccccc3CCc3ccc(Cl)cc32)CC1`, the Potency in [2] was 18.8 µM (active); in test [3], 29.8 µM (active); in test [5] it was 11.9 µM (active); in test [7] it was 29.8 µM (active); in test [10], 29.8 µM (active); in [11] it was 21.3 µM (active). The Potency in test [20] was 26.8 µM (active); in [16], 26.8 µM (active); in [19], 21.3 µM (active).
For `O=C(NOCC1CC1)c1ccc(F)c(F)c1Nc1ccc(I)cc1Cl`, the Potency result in test [2], in [7], in test [8], in test [11] and in [20] was “inactive” each time. Further, the Potency in test [15] was 9.44 µM (active).
As to `C1CCCC1`, the Potency entry in test [2], in test [5], in test [7], in test [8], in test [9] and in [10] was “inactive” throughout. Further, the Potency result in test [11], in [13], in test [14], in test [15], in test [16] and in test [17] was “inactive” throughout. Besides, the Potency result in [18] and in [19] was “inactive” each time. For the same compound, in test [12], the call was inactive.
For `CCCCCCCC(=O)[O-].CCCCCCCC(=O)[O-].[Zn+2]`, the Potency entry in [2], in test [5], in test [7], in [8], in test [10] and in test [13] was “inactive” in each case. The Potency result in [14], in test [15], in [16], in [17], in [18] and in test [19] was “inactive” each time. For the same compound, the compound was called inactive in test [12].
As to `CCN(C(=O)N(CC)c1ccccc1)c1ccccc1`, the Potency entry in test [2], in test [5], in test [7], in test [10], in test [11] and in [13] was “inactive” in each case. For the same compound, the Potency entry in test [14], in [15], in test [16], in test [17], in [18] and in test [19] was “inactive” in each case. Further, the result in [12] was inactive.
For the compound `CCC(C)(C)C1CCCCC1OC(C)=O` (stereo not drawn), the Potency result in test [1], in test [5], in [7], in test [11], in test [13] and in [14] was “inactive” throughout. Moreover, the Potency result in test [15], in [16], in test [17], in test [18] and in test [19] was “inactive” in each case. Besides, the Potency in [2] was 54.9 µM (active); in test [10], 38.9 µM (active). In test [12], the outcome was inactive.
`O=C1c2ccccc2Cc2ccccc21`: the Potency result in test [1], in test [2], in test [3], in test [5], in test [7] and in test [8] was “inactive” in each case. The Potency result in [9], in test [10], in [11], in test [13], in [14] and in test [15] was “inactive” throughout. In addition, the Potency entry in test [16], in test [17], in test [18] and in [19] was “inactive” each time. Moreover, in [12], the call was inactive.
